PubChem BioAssay (NCI)
Compounds without any hit were thinned out: in the full panel of roughly 83,000, 20% have a hit.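 Assay: single dose, 48 h. Readout: percent growth (0 = no net growth; negative = cell death). Active: <10.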 Calls of active or inactive are those of the source.

These compounds were tested on HL-60(TB) leukemia (assay: NCI-60 one-dose screen, 48 h (100 = growth as untreated, 0 = no growth, -100 = all killed)). Conditions: 10 µM unless noted.

| Compound | growth |
| --- | --- |
| CCCCOCCOCCOCc1cc2c(cc1Br)OCO2 | 108% (inactive) |
| N#CC(C#N)=Cc1c(-c2ccccc2)[nH]c2ccccc12 | -7.65% (active) |
| COc1cc(C(=O)/C=C/c2c(C)n([O-])c3ccc(Cl)cc3[n+]2=O)cc(OC)c1OC | -59.5% (active) |
| COc1cc(N2CCC(N3CCN(C)CC3)CC2)ccc1Nc1ncnc(Nc2ccccc2S(=O)(=O)C(C)C)n1 | 102% (inactive) |
| CCN(CC)c1ccc(/C=C/C(=O)c2cccc(NS(C)(=O)=O)c2)cc1 | 9.82% (active) |
| O=c1[nH]nc(-c2ccc(Cl)cc2)cc1Cc1ccccc1 | 77% (inactive) |
| CNCc1ccccc1CN(CC(=O)Nc1ccc2c(c1)CC1(C2)C(=O)Nc2ncccc21)C(=O)C(C)(C)C (stereo not given) | 100% (inactive) |
| N#Cc1nc(-c2ccc(F)cc2)oc1S(=O)(=O)N1CCOCC1 | 16% (inactive) |
| CCCCCCCCCCCCNC(=O)N[C@H](C(=O)N[C@H]1/C=C/OCCNC(=O)/C=C/[C@H](C(C)C)NC1=O)C(C)C | 93.8% (inactive) |
| c1csc(-c2[nH]nc3c2CCc2ccccc2-3)c1 | 132% (inactive) |
| COc1ccc2c(c1)c(-c1nc(-c3c[nH]c4c(Cl)nccc34)cs1)cn2C | 108% (inactive) |
| COc1ncnc2c1ncn2C/C(Br)=C(\Br)CCl | 47.1% (inactive) |
| CC(=O)Nc1ccc(S(=O)(=O)c2ccnc3cc(Cl)ccc23)cc1 | 87% (inactive) |
| CC(C)=NNC(N)=S | 84.7% (inactive) |
| COc1ccc(N=Nc2nccs2)c(O)c1 | -32.2% (active) |
| COc1cc(CNC(=O)CCCC/C=C/C(C)C)ccc1OCc1cn(-c2cccc([N+](=O)[O-])c2)nn1 | 109% (inactive) |
| COc1ccccc1C(OC(C)=O)OC(C)=O | 87% (inactive) |
| CNCCCn1c2c(c3ccc(F)cc3c1=O)C(=O)c1cc(OC)cnc1-2 | -16.7% (active) |
| O=C(CSc1nnc(-c2ccc(Cl)cc2)o1)Nc1ccc(C(=O)/C=C/c2ccccc2)cc1 | 97.1% (inactive) |
| CCCCNCCCN(CCCC)CCCNCCCC | 98.5% (inactive) |

| Compound | growth |
| --- | --- |
| COc1ccc(C(O)(c2ccccc2)C(C(=O)O)c2ccccc2)cc1 (stereo not given) | 110% (inactive) |
| COc1ccc(/C=C/c2nc3ccccc3nc2/C=C/c2ccc(OC)cc2)cc1 | 105% (inactive) |
| O=C1/C(=C/c2cn(-c3ccccc3)nc2-c2ccccc2)SC(=S)N1C1CCCCC1 | 116% (inactive) |
| CCCCCCCC/C=C/CCCCCCCC1=NC(C)(C)CN1c1ccccc1 | 70% (inactive) |
| Cc1sc2nc(CSc3nnc(-c4ccco4)o3)[nH]c(=O)c2c1C | 68.6% (inactive) |
| O=C(CCCCCCCCC(=O)N/N=C\c1cc(Cl)ccc1O)N/N=C\c1cc(Cl)ccc1O | 9.81% (active) |
| CC(=O)c1cc2c(N)c(C(=O)Nc3cccc4ccncc34)sc2nc1C | 86.2% (inactive) |
| CSc1nc(N)c2c(n1)N(C)C=NS2(=O)=O | 124% (inactive) |
| COc1ccc(C(=O)c2cc(OC)c(OC)c(OC)c2)cc1/C=C/C(=O)c1ccc(O)cc1 | 14.2% (inactive) |
| CN1CCN(Cc2ccc(NC(=O)c3cncc(C#Cc4cnn5ccccc45)c3)cc2C(F)(F)F)CC1 | -21.3% (active) |
| CCN(CC)CCCNCc1cc(-c2ccccc2)nc2ccccc12 | -19.3% (active) |
| CC(C)=CC(=O)N[C@@H]1CC2CCC3C(CC[C@@]4(C)C3CC[C@@H]4C(C)N(C)C)[C@@]2(C)C[C@@H]1O (stereo not given in full) | -63.8% (active) |
| C=CCc1cc(OC)c(OC)c(OC)c1 | 78.7% (inactive) |
| CS(=O)(=O)c1ccc(N/N=C/c2c(-c3ccc(S(C)(=O)=O)cc3)[nH]c3ccc(F)cc23)cc1 | -14.6% (active) |
| COc1cc(OCc2cccc(-c3ccccc3)c2C)cc(OC)c1CN1CCCCC1C(=O)NCCOCCOCCN (stereo not given) | -42.4% (active) |
| CN(C)c1ccc(C#Cc2c(F)cccc2Cl)cc1 | 79% (inactive) |
| C[N+]1=C(/C=C/c2ccc(I)cc2)C(C)(C)c2ccccc21 | 39.4% (inactive) |
| CN(C)c1ccc2c(c1)OC(N)=C(C#N)C2c1ccc2c(c1)CCCN2C (stereo not given) | 5.46% (active) |
| S=C(c1ccc2c(c1)OCO2)N1CCN(c2ccccc2Cl)CC1 | 87.6% (inactive) |
| O=C(c1ccc(O)cc1)c1ccc(O)cc1 | 117% (inactive) |
